Measurements as given in the supplement of paper PMC3334620.
The full ranking holds about 33,000 sequences; the median of “E-score (-0.5 to 0.5)” is about -0.016, and the highest 2% start at about 0.3. The entries come from a sample that favours the highest values as a whole.

target: T1, Yer184c (UniProt P39961); test: PBM E-score (8-mer binding enrichment) (E-score (-0.5 to 0.5)); higher = stronger / more preferred TF binding; settings: protein concentration: 100 nM; construct: GST-full length
T1 sequence: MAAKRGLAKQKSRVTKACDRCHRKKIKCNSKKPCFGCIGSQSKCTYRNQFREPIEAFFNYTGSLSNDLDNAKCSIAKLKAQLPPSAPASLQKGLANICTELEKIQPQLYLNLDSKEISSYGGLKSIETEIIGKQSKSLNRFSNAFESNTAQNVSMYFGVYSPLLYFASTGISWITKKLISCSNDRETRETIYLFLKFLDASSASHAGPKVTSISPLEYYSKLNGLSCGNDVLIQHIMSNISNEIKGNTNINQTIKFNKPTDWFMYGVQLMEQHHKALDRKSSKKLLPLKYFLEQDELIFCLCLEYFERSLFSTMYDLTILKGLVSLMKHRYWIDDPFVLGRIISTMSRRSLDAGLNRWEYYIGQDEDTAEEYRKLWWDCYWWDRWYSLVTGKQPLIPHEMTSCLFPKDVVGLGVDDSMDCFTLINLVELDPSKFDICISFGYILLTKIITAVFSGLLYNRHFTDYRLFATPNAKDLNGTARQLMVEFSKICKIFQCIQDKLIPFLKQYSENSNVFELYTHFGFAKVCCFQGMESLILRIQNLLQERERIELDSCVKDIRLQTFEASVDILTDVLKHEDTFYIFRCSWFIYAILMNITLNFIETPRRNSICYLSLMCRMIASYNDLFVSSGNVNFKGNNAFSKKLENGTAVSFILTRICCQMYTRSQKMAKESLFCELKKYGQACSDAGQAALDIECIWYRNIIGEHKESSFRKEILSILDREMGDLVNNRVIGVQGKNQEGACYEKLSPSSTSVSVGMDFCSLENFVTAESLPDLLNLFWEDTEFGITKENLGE
Protocol: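 Universal 'all 10-mer' protein binding microarrays (Agilent AMADID 015681) probed with GST-tagged S. cerevisiae TFs (full-length or DBD) made by in vitro transcription/translation (PURExpress), about 100-200 nM. Bound TF was detected with fluorescent anti-GST. Each ungapped 8-mer (which stands for itself and its reverse complement) is scored by the PBM enrichment score (E-score), a modified Wilcoxon-Mann-Whitney statistic from -0.5 to +0.5, computed with the Universal PBM Analysis Suite. Scale: above 0.35 generally sequence-specific binding.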

Sequence | PBM E-score
ATGTTCCC | -0.107
GTTTAAAA | 0.162
CCACCGGA | 0.346
ATGGCGTA | -0.111
CACCGGAG | 0.173
CGGACCGA | 0.402
AAACGATC | 0.161
CTCTTCAA | -0.129
CCACTAAA | -0.0267
CGTTCGGA | 0.342
GATTGGGA | -0.133
ATCGGCCA | 0.125
CGACAGTC | -0.182
CAGGTCGG | -0.119
GGTCCGGA | 0.376
TGACGGAA | 0.17
CACATCCG | 0.282
GCGGGGAA | -0.0187
CGGCTAAA | 0.327
ATTTTCCC | 0.00872
CCGCCGTA | 0.075
AACGGATG | 0.197
GCGGAACA | 0.237
CCGCTGCG | -0.122
CACTAGTA | -0.0824
AGCCGAGA | 0.326

Sequence | PBM E-score
CTGTGTTC | 0.093
AGTAGCTC | -0.00154
TCCGGGAA | 0.37
ATCTTCGA | -0.0159
ATTCCCGG | 0.384
GAATGCTC | -0.157
TTAATAAA | 0.328
AACAAGAC | 0.105
CAGTGGAC | -0.0743
ATATATCC | 0.318
GACGGCGA | -0.034
GGATTCGA | -0.0994
CCTGGAGA | -0.035
AGCTCCGC | 0.127
ACTATGCA | -0.111
GACTCCGA | -0.0256
GATCCGAC | 0.0808
TGCGGAAA | 0.184
CGCGGCAA | 0.274
ACTAGTGA | -0.172
ATTTCCGC | 0.307
AAAATCGG | 0.15
TGCAAAAA | 0.00535
GCCCGCAC | -0.0678
ATTAAAAC | 0.286
ATCCTTGC | -0.0624

Sequence | PBM E-score
CCGCGGTC | 0.205
AAAAATAA | 0.237
CAATTTGC | -0.0817
AACTCCGA | 0.325
CCGGATAA | 0.4
GCCGAGCA | 0.186
GTCGAGAA | -0.0535
GTCACTTA | 0.122
GGGATATA | 0.0967
AGGTTATC | -0.0359
CCTTCTTC | -0.19
CATCGAAG | -0.0421
CTTCCGCA | 0.068
ATGTTCAA | 0.134
CTCTAGTC | -0.244
ATTAACCA | -0.114
AATTTCCA | 0.145
GAGAGCGC | -0.218
CGGACCAC | 0.244
AGTTCGAG | -0.00888
AATACCGA | 0.165
ACAGTAAG | -0.0845
CATGCCGA | 0.336
GACAAGAA | 0.151
CCGGATGA | 0.335
ACATACTC | 0.0395

Sequence | PBM E-score
ACAGTAGT | -0.0892
GTATCCTA | -0.0431
GTATACAA | 0.125
CACAATCA | 0.00768
CGGATACG | 0.247
CGGATAGA | 0.338
CCTCGGCA | 0.367
TTGATAAA | 0.329
ATTCGGTG | 0.155
ATTTCCTG | 0.186
ATTAGCGC | 0.056
ACGGCAAA | 0.211
CCGGTTGA | 0.321
GTCTGGCA | -0.16
GAGATTCC | 0.0978
AACCGGTG | 0.214
ATTAACCC | 0.0664
GGACCCAC | -0.182
CGGCTAGC | 0.24
GTATCCGA | 0.304
ATTGCAAC | 0.0297
CCGCGGCA | 0.409
GCTCCGCA | 0.0792
